Laboratory results: PubChem BioAssay AID1159580 (chemical genetic matrix, 2015)
Several values for one entry are separate records, joined by “and”; a condition that tells them apart may be missing. Equal entries are not always repeated. About 2,000 (36%) of roughly 5,500 compounds were called active. Roughly 18% stayed inconclusive and do not appear here. Cut-off read from the data, not from the text of the source: active = normalized growth mostly below about 0.91 (no sharp cut-off); inconclusive = no clear call, values can overlap the other calls; inactive = mostly above about 0.92. This is one part of the list.

Assay: chemical genetic growth profiling, strain panel (AID 1159580);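 note: tested at 20 µM; growth read once vehicle control cultures reached saturation at 30 °C; 1 = growth at the plate median or of vehicle wells; lower values mean less growth of the strain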
Details: S. cerevisiae deletion strains, growth OD

Measured: normalized growth

CCN1CCCC(OC(=O)C(c2ccccc2)c2ccccc2)C1 (stereo not drawn)
inactive: locus YAL021C, strain ccr4, stronger effect = lower value 0.978 | locus YAL026C, strain drs2, stronger effect = lower value 0.99 | locus YAL030W, strain snc1, stronger effect = lower value 0.989 | locus YBL061C, strain skt5, stronger effect = lower value 0.982 | locus YBR009C, strain hhf1, stronger effect = lower value 0.992 | locus YBR021W, strain FUR4, stronger effect = lower value 1.03 | locus YBR023C, strain chs3, stronger effect = lower value 0.973 | locus YBR171W, strain sec66, stronger effect = lower value 0.99 | locus YBR229C, strain ROT2, stronger effect = lower value 1.01 | locus YBR231C, strain swc5, stronger effect = lower value 0.989 | locus YBR279W, strain paf1, stronger effect = lower value 0.998 | locus YCL011C, strain gbp2, stronger effect = lower value 1 | locus YCL016C, strain dcc1, stronger effect = lower value 0.973 | locus YCL029C, strain bik1, stronger effect = lower value 1.01 | locus YCL061C, strain MRC1, stronger effect = lower value 0.989 | locus YCL069W, strain vba3, stronger effect = lower value 0.989 | locus YCR088W, strain abp1, stronger effect = lower value 0.978 | locus YDL005C, strain med2, stronger effect = lower value 0.982 | locus YDL035C, strain GPR1, stronger effect = lower value 1.03 | locus YDL040C, strain nat1, stronger effect = lower value 0.98 | locus YDL074C, strain BRE1, stronger effect = lower value 1.01 | locus YDL101C, strain DUN1, stronger effect = lower value 1.01 | locus YDL134C, strain PPH21, stronger effect = lower value 1.02 | locus YDL185W, strain tfp1, stronger effect = lower value 1.01 | locus YDL192W, strain arf1, stronger effect = lower value 1.01 | locus YDR001C, strain nth1, stronger effect = lower value 0.975 | locus YDR069C, strain doa4, stronger effect = lower value 1 | locus YDR101C, strain arx1, stronger effect = lower value 0.992 | locus YDR137W, strain rgp1, stronger effect = lower value 1.01 | locus YDR159W, strain sac3, stronger effect = lower value 0.989 | locus YDR162C, strain NBP2, stronger effect = lower value 1.01 | locus YDR195W, strain ref2 0.963 | locus YDR297W, strain sur2, stronger effect = lower value 0.993 | locus YDR318W, strain mcm21, stronger effect = lower value 1.01 | locus YDR334W, strain swr1, stronger effect = lower value 0.958 | locus YDR335W, strain msn5, stronger effect = lower value 0.963 | locus YDR388W, stronger effect = lower value 1.01 | locus YDR392W, strain spt3, stronger effect = lower value 0.975 | locus YDR502C, strain sam2, stronger effect = lower value 0.999 | locus YEL003W, strain gim4, stronger effect = lower value 0.978 | locus YEL037C, strain rad23, stronger effect = lower value 0.978 | locus YEL061C, strain CIN8 (second series), stronger effect = lower value 0.999 | locus YEL061C, strain CIN8, stronger effect = lower value 1.01 | locus YER015W, strain faa2, stronger effect = lower value 0.974 | locus YER016W, strain bim1, stronger effect = lower value 0.986 | locus YER110C, stronger effect = lower value 1.01 | locus YER111C, strain swi4, stronger effect = lower value 0.978 | locus YER155C, strain BEM2 (second series), stronger effect = lower value 1 | locus YER155C, strain BEM2, stronger effect = lower value 1.01 | locus YER167W, strain BCK2, stronger effect = lower value 1.01 | locus YFR010W, strain ubp6, stronger effect = lower value 0.99 | locus YGL078C, strain dbp3, stronger effect = lower value 1 | locus YGL086W, strain mad1, stronger effect = lower value 1.01 | locus YGL167C, strain pmr1, stronger effect = lower value 0.981 | locus YGL173C, strain kem1, stronger effect = lower value 0.982 | locus YGL227W, strain vid30, stronger effect = lower value 0.997 | locus YGL240W, strain doc1, stronger effect = lower value 0.994 | locus YGL248W, strain PDE1, stronger effect = lower value 1.01 | locus YGL253W, strain hxk2, stronger effect = lower value 0.991 | locus YGR135W, strain pre9, stronger effect = lower value 1 | locus YGR229C, strain SMI1, stronger effect = lower value 1.01 | locus YGR252W, strain gcn5, stronger effect = lower value 0.998 | locus YHR013C, strain ard1, stronger effect = lower value 0.96 | locus YHR027C, strain rpn1, stronger effect = lower value 0.986 | locus YHR030C, strain SLT2, stronger effect = lower value 1.01 and 0.993 | locus YHR079C, strain IRE1 (second series), stronger effect = lower value 1.01 | locus YHR079C, strain IRE1, stronger effect = lower value 0.978 | locus YHR094C, strain hxt1, stronger effect = lower value 1.01 | locus YHR129C, strain ARP1, stronger effect = lower value 1 | locus YHR142W, strain chs7, stronger effect = lower value 0.978 | locus YHR200W, strain rpn10, stronger effect = lower value 1 | locus YIL066C, strain RNR3, stronger effect = lower value 1.01 | locus YIL073C, strain SPO22, stronger effect = lower value 1.08 | locus YIL125W, strain kgd1, stronger effect = lower value 1 | locus YIR030C, strain dcg1, stronger effect = lower value 1.01 | locus YJL092W, strain hpr5, stronger effect = lower value 0.973 | locus YJL095W, strain BCK1 (second series), stronger effect = lower value 0.994 | locus YJL095W, strain BCK1, stronger effect = lower value 0.987 and 0.977 | locus YJL115W, strain asf1, stronger effect = lower value 0.977 | locus YJL129C, strain trk1, stronger effect = lower value 0.964 | locus YJL134W, strain LCB3, stronger effect = lower value 1.01 | locus YJL154C, strain vps35, stronger effect = lower value 0.976 | locus YJL164C, strain tpk1, stronger effect = lower value 1 | locus YJL166W, strain qcr8, stronger effect = lower value 0.982 | locus YJL168C, strain set2, stronger effect = lower value 1.01 | locus YJL187C, strain SWE1 (second series), stronger effect = lower value 1 | locus YJR043C, strain POL32, stronger effect = lower value 1.04 | locus YJR066W, strain TOR1, stronger effect = lower value 0.955
